Bioassay records from PubChem BioAssay.
The list is not random: actives were taken first. Their share in the collection is about 4.5%.
DAX1 inh-1 – blocks DAX1 repression of SF-1 activated StAR promoter; HEK293T StAR-luciferase reporter, SF-1/DAX-1 repression relief; inhibition, % at 6.8 µM; 370,000 tested, 1.1% active; AID 652010;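 active = inhibition above the mean over all tested compounds plus 3 SD, cut at about 3.6% in these data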;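 note: 0% = DAX-1 cells with DMSO and 100% = cells lacking DAX-1 with DMSO; higher inhibition means more luminescence from relief of DAX-1 repression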
ssDAF12 agonist – activators of S. stercoralis DAF-12 nuclear receptor; AID 652126; activation, % at 6.8 µM; HEK293 ssDAF-12/GRIP1 lit1-tk-luc reporter, luminescence; % of 3 µM dafachronic acid response; 370,000 tested, 1% active;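 active = activation above the mean over all tested compounds plus 3 SD, cut at about 0.9% in these data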;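 note: 0% = DMSO-only wells and 100% = 3 µM delta7-dafachronic acid wells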
DAX1 inh-2 – inhibits human nuclear receptor DAX1 | AID 504766 | HEK293 Gal4-DAX1 luciferase reporter, luminescence | 340,000 tested, 0.99% active | inhibition, % at 6.75 µM;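 active = inhibition above the mean over all tested compounds plus 3 SD, cut at about 4.2% in these data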;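 note: 0% = DAX1-transfected cells with DMSO and 100% = empty-vector control cells with DMSO; inhibition shows as a rise in luminescence from relieved DAX1 repression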
Target sequence (P51843 207-470 limits assumed): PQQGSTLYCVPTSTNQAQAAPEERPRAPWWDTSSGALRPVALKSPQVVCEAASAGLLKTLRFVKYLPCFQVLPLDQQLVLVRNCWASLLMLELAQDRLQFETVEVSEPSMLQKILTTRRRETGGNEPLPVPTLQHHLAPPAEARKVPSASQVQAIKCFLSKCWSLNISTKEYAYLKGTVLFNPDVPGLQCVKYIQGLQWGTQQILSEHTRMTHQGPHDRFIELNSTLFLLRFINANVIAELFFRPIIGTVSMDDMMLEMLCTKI
hcDAF-12 act – H. contortus DAF-12 activation, primary screen; 370,000 tested, 1.4% active; HEK293 hcDAF-12 lit1-tk-luc reporter, luminescence; 0% DMSO, 100% Δ7-dafachronic acid; activation, % at 6.8 µM;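 active = activation above the mean of all tested compounds plus 3 SD, cut at about 5.5% in these data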;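 note: 100% = response to 3 µM Δ7-dafachronic acid high control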
hgDAF12 agonist – agonists of H. glycines DAF-12 nuclear receptor; HEK293 GAL4-hgDAF12 UAS-luciferase reporter, agonist luminescence; normalized to butyrate control; activation, % at 6.8 µM; 370,000 tested, 1.8% active;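 active = activation above a cutoff set at the mean of all screened compounds plus 3 SD, cut at about 10% in these data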;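 note: 0% = DMSO wells and 100% = sodium butyrate wells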
FXN GAA850 act – increases GAA850 frataxin promoter reporter activity | 360,000 tested, 0.56% active | activation, % at 6 µM | HEK293 lucGAA850 FXN promoter luciferase reporter, 24 h; percent of 10 µM SAHA response;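 active = activation above the average of all compounds screened plus 3 SD, cutoff fixed separately per campaign, cut at about 7.5% in these data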;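 note: 0% = DMSO wells and 100% = 10 µM SAHA wells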
The depositor's hits bear a star; . = not tested or not shown.

SMILES | DAX1 inh-1 | ssDAF12 agonist | DAX1 inh-2 | hcDAF-12 act | hgDAF12 agonist | FXN GAA850 act
COc1cccc(NC(=O)c2cccc(C(=O)Nc3cccc(OC)c3)n2)c1 | 0.4 | -0.8 | -0.1 | -0.2 | 4.7 | 1.8
CCCC1CCC2(CC1)CCC2OC(=S)Nc1ccc(Cl)cc1 (stereo unspecified) | . | -1.5 | . | 3.0 | -0.1 | .
COc1cc(OC)cc(C(=O)Nc2ccc3c(c2)n(C)c(=O)n3C)c1 | 0.1 | -0.4 | 0.9 | -1.2 | -2.5 | 0.7
COc1ccc(OC)c(N(CC(=O)N2CCCC2)S(C)(=O)=O)c1 | 0.1 | -0.8 | 4.5* | -0.1 | 0.2 | -0.3
Cc1cc(C(=O)NCC2CCCO2)sc1C (stereo unspecified) | 2.9 | -0.6 | 0.3 | -0.6 | 2.2 | 2.8
COc1cccc(CNS(=O)(=O)c2ccccc2Br)c1 | -0.8 | -1.5 | . | 0.7 | 6.4 | .
COc1cccc(Cn2cc(COC(=O)N3CCOCC3)nn2)c1 | 0.8 | -1.0 | . | -3.2 | -0.6 | .
Cc1ccc2[nH]c(O)c(N=O)c2c1 | 0.2 | -0.4 | 4.9* | 0.8 | 0.3 | 3.6
CCOC(=O)C1CCCN1C(=O)C1(NC(C)=O)CCCC1 (stereo unspecified) | 0.2 | -0.7 | 2.1 | -0.8 | 12.4* | 1.5
N/C(=N\C(=O)OCc1ccccc1)N(CC#CC1=CCCCC1)CC1CC1 | -0.3 | -1.5 | . | 0.9 | 4.4 | .
COc1ccc(C(=O)NN=C(Cc2ccccc2)Cc2ccccc2)cc1OC | -0.7 | 0.3 | -0.3 | -2.1 | 1.4 | 0.1
CC1Oc2ccccc2OC1C(=O)Nc1ccccn1 (stereo unspecified) | 0.2 | 0.2 | -0.3 | 6.3* | 2.6 | 1.1
CCOC(=O)CC(=O)Nc1nnc(C(C)C)s1 | 0.0 | -0.8 | 5.3* | -0.7 | -1.4 | 0.0
CC(=O)Nc1ccc(C(=O)Nc2ccc(S(=O)(=O)NCC3CCCO3)cc2)cc1 (stereo unspecified) | -0.5 | -0.7 | 0.3 | -1.4 | -1.1 | -0.2
CO[C@H]([C@H](C)/C=C/N(C)C=O)[C@@H](C)C(O)CC[C@H](C)[C@H](O)[C@H](C)[C@H]1OC(=O)/C=C/C(C)=C/C[C@H](O)C[C@@H]2C=CC[C@@H](C[C@H](OC)[C@@]3(CO3)[C@@H](OC)C[C@@H](OC)[C@@H]1C)O2 (stereo partly specified) | . | -1.7 | . | -3.7 | -8.2 | .
O=C(Nc1ccncc1)c1cc(C2CCCCN2C(=O)CCc2ccccc2)on1 (stereo unspecified) | -0.7 | -1.1 | . | -0.5 | -0.6 | -2.1
Cc1c(C)c2ccc(OC(C)C(=O)N[C@@H](Cc3c[nH]c4ccccc34)C(=O)O)c(C)c2oc1=O (stereo partly specified) | 1.0 | -1.0 | 4.0 | 5.9* | 2.1 | 0.9
COc1ccc(Cn2c(=O)[nH]c3cc(C(=O)NCc4ccc5c(c4)OCO5)ccc3c2=O)cc1 | -0.2 | -1.2 | -0.8 | -2.6 | 0.4 | 1.9
CCOC(=O)c1[nH]c2ccccc2c1NC(=S)Nc1cccc(C)c1 | -0.7 | 0.5 | 4.0 | 5.8* | -1.1 | 2.8
O=C(Nc1ccccn1)c1ccccc1 | 3.9* | -0.7 | 2.1 | 1.4 | 8.1 | 2.3
CCOc1ccc(N(C(C)=O)C2C=CS(=O)(=O)C2)cc1 (stereo unspecified) | -0.2 | -1.0 | 5.3* | -0.3 | 2.7 | -0.4
CN(C)c1c(F)cc(C(=O)NCc2ccccc2)cc1F | 0.2 | -1.5 | 4.3* | -1.0 | 0.3 | 1.7
COc1ccc(/C=C/C(=O)NC(=S)N2CCN(c3ccccc3OC)CC2)cc1 | 1.1 | -1.2 | 5.5* | 1.8 | -0.1 | 7.1
CSc1nsc(SCC(=O)Nc2ccc(O)c(C(=O)O)c2)n1 | -0.1 | -0.4 | -0.1 | 2.0 | 1.2 | 0.6
O=C1c2ccc(Oc3cccc([N+](=O)[O-])c3)cc2C(=O)N1c1ccccn1 | -0.6 | -1.1 | -0.2 | -0.7 | -2.8 | 1.5
SMILES | DAX1 inh-1 | ssDAF12 agonist | DAX1 inh-2 | hcDAF-12 act | hgDAF12 agonist | FXN GAA850 act
O=C(NCCc1ccccc1)Nc1ccc(Cl)cc1 | 2.9 | 0.7 | 1.7 | 3.8 | 12.9* | 4.7
Cc1ccc(-c2csc3nc(-c4ccncc4)[nH]c(=O)c23)cc1 | -0.6 | -1.8 | 1.0 | -2.9 | -3.0 | 0.5
O=C(Nc1cccc(Cl)c1)Nc1cccc(C(=O)O)c1 | 1.2 | 0.8 | . | 1.4 | 9.7 | 2.7
CCOC(=O)N1CCN(C(=O)C[C@@H]2C(=O)N(CCc3ccc(Cl)cc3)/C3=C/CCCCC[C@@]32C(=O)OCC)CC1 | -0.6 | -1.4 | . | -3.0 | -5.5 | .
COc1cc(Oc2nc(C(F)(F)F)nc3ccccc23)ccc1C=O | -0.3 | -1.7 | -1.2 | -0.5 | -2.1 | 3.7
C=CCSc1nnc(NC(=O)c2ccc3c(c2)OCCO3)s1 | 3.9* | -1.0 | 1.4 | 1.2 | 5.0 | 1.3
COC(=O)c1cccc(NC(=O)c2ccccc2)c1 | 0.8 | -1.1 | 2.1 | 1.0 | 2.8 | -0.4
COC(=O)c1ccc(N/C=C/C(=O)c2ccccc2)cc1 | 1.2 | -0.3 | 4.5* | 0.4 | 7.8 | 3.0
C/C(=N\NC(=S)NC(C)C)c1ccc(Cl)c([N+](=O)[O-])c1 | -0.3 | -1.3 | 4.6* | -1.5 | -1.9 | -1.2
COc1cccc(N/C=C/C(=O)c2ccc(Br)cc2)c1 | 4.4* | -0.3 | 1.8 | 4.3 | 11.4* | 3.8
COC(=O)[C@]12C[C@H](CC(=O)NCc3ccc(OC)c(OC)c3)C(=O)N(Cc3cccc4ccccc34)C1=C[C@H](C1CCCC1)O[C@@H]2C | -1.1 | -1.0 | . | -3.8 | 1.7 | .
COC(=O)c1cc(N=Cc2c(O)c3ccccc3oc2=O)cc(C(=O)OC)c1 | . | . | 9.2* | . | . | 0.5
CCOC(=O)c1cnn2c(C)cc(-c3ccccc3)nc12 | 2.4 | -0.5 | 4.3* | 4.0 | 6.9 | 4.2
O=C(c1cc(Br)cc(Br)c1)N1CCC(Oc2cccnc2)CC1 | 0.1 | -1.4 | . | -0.6 | -3.8 | .
COc1cccc(NC(=O)n2ccc3ccc(-c4ccc5ccn(C(=O)Nc6cccc(OC)c6)c5c4)cc32)c1 | -2.5 | -0.9 | . | -0.8 | -0.9 | .
O=C(NCc1ccc2c(c1)OCO2)OCc1ccccc1 | 4.0* | -0.7 | . | 2.2 | 7.3 | .
CC1CCC(NC(=O)c2nn(C)c(=O)c3ccccc23)CC1 (stereo unspecified) | -0.9 | -1.2 | 0.3 | -1.8 | -2.7 | 2.4
COc1ccccc1C(=O)Nc1nc2cc3c(cc2s1)OCO3 | 1.5 | 0.1 | 4.2 | 4.2 | 12.3* | 6.0
CC(=NNc1nc2ccccc2o1)c1ncccn1 | -5.4 | -0.8 | -5.1 | 0.1 | -2.7 | -14.9
Cc1nc2ccc(NC(=O)c3ccc4ccccc4n3)cc2s1 | 0.8 | -1.0 | 1.2 | 2.7 | 3.1 | 3.2
CC(C)(C)OC(=O)/C=C/[C@@H](CC1CCCC1)Sc1ccc(C(C)(C)C)cc1 | 0.2 | -1.2 | . | 1.1 | -0.5 | .
O=C(NC1CC(=O)c2sccc21)c1ccc(Cl)cc1Cl (stereo unspecified) | 3.7* | -0.1 | 0.6 | 1.4 | 10.3 | 6.4
COc1ccc(-c2nnc3ccc(SCC(=O)Nc4nc5ccccc5s4)nn23)cc1OC | -0.8 | -1.2 | -0.2 | -0.1 | 11.1* | 4.0
